Holding throughout (parameters): scale not given: direction of the effect not stated beside the values
Assay [1] concerns the target Protein translocase subunit SecA (Escherichia coli (strain K12)) (UniProt P10408). Description: Assay to Identify E. coli SecA ATPase Inhibitors. Type of assay: functional. The settings on record: 30 µM.
In assay [2] the target is T1, Ubiquitin-activating enzyme e1, putative (Leishmania donovani (strain BPK282A1)) (UniProt E9BSI1).
T1 sequence (whole entry): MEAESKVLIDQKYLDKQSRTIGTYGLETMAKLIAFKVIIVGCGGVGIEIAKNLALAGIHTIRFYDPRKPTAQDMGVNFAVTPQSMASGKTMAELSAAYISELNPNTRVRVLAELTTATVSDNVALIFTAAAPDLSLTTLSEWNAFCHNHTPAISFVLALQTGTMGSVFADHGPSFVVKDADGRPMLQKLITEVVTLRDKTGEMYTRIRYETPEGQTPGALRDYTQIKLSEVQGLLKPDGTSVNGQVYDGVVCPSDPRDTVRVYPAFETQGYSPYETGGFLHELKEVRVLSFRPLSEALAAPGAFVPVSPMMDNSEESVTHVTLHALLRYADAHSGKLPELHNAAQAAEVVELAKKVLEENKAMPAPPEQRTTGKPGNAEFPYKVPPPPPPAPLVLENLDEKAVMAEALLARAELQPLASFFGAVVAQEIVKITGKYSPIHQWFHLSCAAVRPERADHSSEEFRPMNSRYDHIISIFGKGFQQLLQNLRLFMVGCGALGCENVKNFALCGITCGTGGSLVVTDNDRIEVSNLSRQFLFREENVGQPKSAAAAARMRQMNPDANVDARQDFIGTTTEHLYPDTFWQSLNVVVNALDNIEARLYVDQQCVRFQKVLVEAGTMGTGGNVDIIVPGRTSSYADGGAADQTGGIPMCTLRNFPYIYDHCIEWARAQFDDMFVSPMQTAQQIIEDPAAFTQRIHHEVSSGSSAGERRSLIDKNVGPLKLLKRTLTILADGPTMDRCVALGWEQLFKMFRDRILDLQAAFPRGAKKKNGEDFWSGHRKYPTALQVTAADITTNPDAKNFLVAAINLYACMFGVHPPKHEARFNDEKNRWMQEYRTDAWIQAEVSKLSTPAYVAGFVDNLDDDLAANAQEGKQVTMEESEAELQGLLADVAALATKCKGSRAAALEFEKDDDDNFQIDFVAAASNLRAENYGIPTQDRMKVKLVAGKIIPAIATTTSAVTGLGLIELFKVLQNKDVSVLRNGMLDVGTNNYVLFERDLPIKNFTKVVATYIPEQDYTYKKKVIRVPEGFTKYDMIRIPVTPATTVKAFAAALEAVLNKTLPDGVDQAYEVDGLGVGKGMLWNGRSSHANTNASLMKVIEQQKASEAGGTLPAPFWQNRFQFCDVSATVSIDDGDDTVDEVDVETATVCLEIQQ
Description: Leishmania donovani Ubiquitin Activating Enzyme (LdE1). Type of assay: functional. The settings on record: 30 µM.

The target of assay [3] is AMP-activated protein kinase, AMPK (Homo sapiens) (UniProt P54646+O43741+P54619+Q9UGJ0+Q9Y478+Q13131+Q9UGI9). Description: AMP-dependent Kinase enzyme assay. An in vitro enzyme assay that detects ADP turnover that is directly proportional to AMPK activity. This uses naive AMPK that is activated during the assay with MK-8722. Type of assay: functional. The settings on record: 30 µM.

The target of assay [4] is Sialic acid-binding Ig-like lectin 9 (Homo sapiens) (UniProt Q9Y336). Description: Hs-Siglec9 ALPHAscreen SOP 20170721. The settings on record: 10 µM.
Assay [5] has as its system Trypanosoma cruzi. Description: Trypanosoma cruzi phosphomannomutase and mannose-1-phosphate guanylyltransferase assay. The settings on record: 10 µM. It counts as functional.
Assay [6] has as its target T2, Arginase-2, mitochondrial (Homo sapiens) (UniProt P78540).
T2 sequence (whole entry): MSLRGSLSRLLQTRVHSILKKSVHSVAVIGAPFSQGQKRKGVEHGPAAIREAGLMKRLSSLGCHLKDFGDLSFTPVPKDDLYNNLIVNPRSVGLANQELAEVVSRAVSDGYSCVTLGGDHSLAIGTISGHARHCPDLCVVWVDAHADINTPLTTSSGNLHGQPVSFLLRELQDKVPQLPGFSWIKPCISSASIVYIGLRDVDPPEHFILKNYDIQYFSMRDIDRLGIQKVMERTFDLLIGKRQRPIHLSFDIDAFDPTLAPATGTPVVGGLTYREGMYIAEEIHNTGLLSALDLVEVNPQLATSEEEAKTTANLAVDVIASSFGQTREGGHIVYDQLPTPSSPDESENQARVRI
Description: in vitro enzyme assay to detect the production of urea directly proportional to the activity of Arginase II. Further: in the data most compounds retested in dose-response had high values. Type of assay: functional. The settings on record: 33.3 µM.

Assay [7] deals with T3, Proteasome subunit beta (Trypanosoma cruzi) (UniProt O96673).
T3 sequence (whole entry): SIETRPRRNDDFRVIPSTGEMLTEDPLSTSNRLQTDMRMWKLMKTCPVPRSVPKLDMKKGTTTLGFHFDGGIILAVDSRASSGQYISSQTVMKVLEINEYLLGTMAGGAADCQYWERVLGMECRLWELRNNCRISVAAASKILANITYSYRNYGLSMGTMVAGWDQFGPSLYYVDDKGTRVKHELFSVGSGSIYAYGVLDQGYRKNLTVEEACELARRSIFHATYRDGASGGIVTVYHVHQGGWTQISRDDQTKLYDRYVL
The assay can be described thus: Trypanosoma cruzi proteasome chymotrypsin-like activity (TcProtChymo) assay. Further: in the data most compounds retested in dose-response had high values. It counts as functional. The settings on record: 9.37 µM.

The species entered for assay [8] is Homo sapiens. Description: To identify inhibition of the IFN signalling (Jak-Stat) pathway via expression of an eGFP reporter gene under the control of an IFN-stimulated response element (ISRE) containing MxA promoter. It counts as functional. The settings on record: 30 µM. (Reporter assays use an easily measured gene product as a stand-in for the process of interest.)

The target in assay [9] is T4, Tyrosyl-tRNA synthetase, putative (Trypanosoma cruzi (strain CL Brener)) (UniProt Q4DSP6).
T4 sequence (whole entry): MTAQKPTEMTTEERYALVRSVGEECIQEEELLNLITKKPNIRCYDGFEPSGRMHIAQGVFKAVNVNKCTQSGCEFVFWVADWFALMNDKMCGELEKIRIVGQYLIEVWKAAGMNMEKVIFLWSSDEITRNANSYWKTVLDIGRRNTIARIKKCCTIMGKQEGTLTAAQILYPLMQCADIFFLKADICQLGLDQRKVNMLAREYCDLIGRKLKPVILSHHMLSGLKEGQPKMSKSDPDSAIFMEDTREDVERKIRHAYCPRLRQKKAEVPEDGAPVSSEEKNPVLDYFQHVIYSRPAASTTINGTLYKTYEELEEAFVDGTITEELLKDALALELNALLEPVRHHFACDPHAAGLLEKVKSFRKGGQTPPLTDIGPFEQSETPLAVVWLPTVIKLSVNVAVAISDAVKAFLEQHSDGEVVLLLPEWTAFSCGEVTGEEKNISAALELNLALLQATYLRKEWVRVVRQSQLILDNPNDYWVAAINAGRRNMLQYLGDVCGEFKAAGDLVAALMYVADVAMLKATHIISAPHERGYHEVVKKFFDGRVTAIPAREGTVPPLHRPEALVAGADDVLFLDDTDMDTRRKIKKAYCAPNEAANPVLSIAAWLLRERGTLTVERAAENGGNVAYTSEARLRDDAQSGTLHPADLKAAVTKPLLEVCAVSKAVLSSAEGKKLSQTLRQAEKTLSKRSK
The assay can be described thus: Trypanosoma cruzi tyrosyl tRNA synthetase (TcYRS) _High Tyrosine SOP. Further: in the data most compounds retested in dose-response had high values. It counts as functional. The settings on record: 30 µM.

Assay [10] concerns the target T4, Tyrosyl-tRNA synthetase, putative (Trypanosoma cruzi (strain CL Brener)). The assay can be described thus: Trypanosoma cruzi tyrosyl tRNA synthetase (TcYRS) SOP. It counts as functional. The settings on record: 30 µM.
The target of assay [11] is Chromo domain-containing protein 1 (Saccharomyces cerevisiae (strain ATCC 204508 / S288c) (Baker's yeast)) (UniProt P32657). Description: ScCHD-1 Enzyme Inhibition Assay. Further: in the data most compounds retested in dose-response had high values. It counts as functional. The settings on record: 30 µM.

Experimental findings from ChEMBL document CHEMBL3988442, “University of Dundee, Small-Polar-MMV Screening Library” (2021) are described below.

For some of these results: Potency and affinity values are given separately.

Chain of Protein translocase subunit SecA (Escherichia coli (strain K12)) (P10408 whole entry): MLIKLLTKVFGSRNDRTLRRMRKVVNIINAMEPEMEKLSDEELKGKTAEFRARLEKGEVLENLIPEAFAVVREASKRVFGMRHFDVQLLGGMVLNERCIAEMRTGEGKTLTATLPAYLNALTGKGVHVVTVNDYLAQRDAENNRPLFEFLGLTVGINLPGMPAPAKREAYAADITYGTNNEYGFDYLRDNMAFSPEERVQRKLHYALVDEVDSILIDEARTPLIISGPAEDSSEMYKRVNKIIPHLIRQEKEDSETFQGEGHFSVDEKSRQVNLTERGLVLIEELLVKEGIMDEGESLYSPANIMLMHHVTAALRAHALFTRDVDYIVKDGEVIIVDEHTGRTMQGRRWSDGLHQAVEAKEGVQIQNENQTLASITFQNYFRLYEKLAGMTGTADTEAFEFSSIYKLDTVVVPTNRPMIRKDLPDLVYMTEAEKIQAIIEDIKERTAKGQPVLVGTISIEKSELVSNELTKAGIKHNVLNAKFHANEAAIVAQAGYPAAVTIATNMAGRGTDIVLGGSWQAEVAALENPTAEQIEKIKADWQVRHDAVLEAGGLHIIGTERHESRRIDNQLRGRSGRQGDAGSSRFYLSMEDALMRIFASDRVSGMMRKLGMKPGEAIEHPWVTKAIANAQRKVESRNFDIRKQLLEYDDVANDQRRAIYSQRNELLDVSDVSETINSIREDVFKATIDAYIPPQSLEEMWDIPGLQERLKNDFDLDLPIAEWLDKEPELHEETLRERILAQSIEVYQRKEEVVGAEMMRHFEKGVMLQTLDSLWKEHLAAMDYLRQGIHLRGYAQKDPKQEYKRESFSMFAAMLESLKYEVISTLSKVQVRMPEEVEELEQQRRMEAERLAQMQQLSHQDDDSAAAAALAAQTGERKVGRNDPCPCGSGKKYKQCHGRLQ
Chain of Chromo domain-containing protein 1 (Saccharomyces cerevisiae (strain ATCC 204508 / S288c) (Baker's yeast)) (P32657 whole entry, the tested form may be a part): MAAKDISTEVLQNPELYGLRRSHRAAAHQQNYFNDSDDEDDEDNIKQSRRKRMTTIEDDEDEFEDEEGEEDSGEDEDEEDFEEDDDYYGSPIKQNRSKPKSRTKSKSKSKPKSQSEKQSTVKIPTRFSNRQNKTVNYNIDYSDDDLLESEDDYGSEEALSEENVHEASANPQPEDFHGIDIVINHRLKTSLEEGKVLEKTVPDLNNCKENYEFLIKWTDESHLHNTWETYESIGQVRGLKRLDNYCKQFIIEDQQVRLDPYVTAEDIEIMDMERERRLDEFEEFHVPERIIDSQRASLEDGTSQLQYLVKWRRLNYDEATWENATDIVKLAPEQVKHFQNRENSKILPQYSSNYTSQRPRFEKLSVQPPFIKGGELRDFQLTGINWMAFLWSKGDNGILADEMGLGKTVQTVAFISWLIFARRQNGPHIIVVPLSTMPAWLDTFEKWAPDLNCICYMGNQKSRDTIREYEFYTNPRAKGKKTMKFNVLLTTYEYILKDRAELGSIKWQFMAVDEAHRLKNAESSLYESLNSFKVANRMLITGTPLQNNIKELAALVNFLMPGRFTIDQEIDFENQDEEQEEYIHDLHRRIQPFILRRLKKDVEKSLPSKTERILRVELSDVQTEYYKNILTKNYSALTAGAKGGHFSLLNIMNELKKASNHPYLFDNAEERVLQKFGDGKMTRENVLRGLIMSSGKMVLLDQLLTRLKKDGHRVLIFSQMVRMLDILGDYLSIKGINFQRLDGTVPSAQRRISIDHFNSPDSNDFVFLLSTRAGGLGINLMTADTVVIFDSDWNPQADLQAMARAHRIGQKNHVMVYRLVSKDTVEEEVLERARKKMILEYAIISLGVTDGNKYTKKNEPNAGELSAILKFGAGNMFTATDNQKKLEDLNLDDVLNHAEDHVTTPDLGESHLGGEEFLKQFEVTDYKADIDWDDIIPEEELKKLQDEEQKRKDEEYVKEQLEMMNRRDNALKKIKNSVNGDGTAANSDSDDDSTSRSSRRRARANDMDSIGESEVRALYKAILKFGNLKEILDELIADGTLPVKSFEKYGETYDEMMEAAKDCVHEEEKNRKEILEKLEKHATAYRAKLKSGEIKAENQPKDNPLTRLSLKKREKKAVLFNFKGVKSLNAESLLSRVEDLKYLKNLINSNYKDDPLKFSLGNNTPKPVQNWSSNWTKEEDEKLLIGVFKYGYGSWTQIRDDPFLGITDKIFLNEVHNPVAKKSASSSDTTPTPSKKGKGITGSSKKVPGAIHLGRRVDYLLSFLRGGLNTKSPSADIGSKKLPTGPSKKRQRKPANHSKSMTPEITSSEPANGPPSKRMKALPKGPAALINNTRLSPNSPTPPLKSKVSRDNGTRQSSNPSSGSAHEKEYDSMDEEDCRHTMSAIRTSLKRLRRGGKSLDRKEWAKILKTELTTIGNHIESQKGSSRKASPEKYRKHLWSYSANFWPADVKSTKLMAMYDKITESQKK
Chain of Sialic acid-binding Ig-like lectin 9 (Homo sapiens) (Q9Y336 whole entry): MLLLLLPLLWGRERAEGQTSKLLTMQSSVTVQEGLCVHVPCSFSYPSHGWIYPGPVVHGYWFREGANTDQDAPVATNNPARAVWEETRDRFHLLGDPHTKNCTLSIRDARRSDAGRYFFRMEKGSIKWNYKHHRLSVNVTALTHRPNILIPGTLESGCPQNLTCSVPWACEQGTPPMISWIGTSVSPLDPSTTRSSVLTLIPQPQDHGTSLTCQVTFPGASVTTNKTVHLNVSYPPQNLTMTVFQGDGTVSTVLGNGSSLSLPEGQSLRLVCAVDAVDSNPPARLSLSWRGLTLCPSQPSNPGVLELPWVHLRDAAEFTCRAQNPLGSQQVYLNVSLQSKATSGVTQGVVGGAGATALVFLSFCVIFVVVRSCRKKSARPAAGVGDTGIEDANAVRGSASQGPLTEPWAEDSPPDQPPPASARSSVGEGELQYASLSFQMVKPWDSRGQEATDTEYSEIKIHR

In the case of `Cc1n[nH]c(C2CN(C(=O)c3ccnc(C4CC4)n3)CCO2)n1` (stereo unspecified), the Percent Effect in assay [1] was -1.78%; in assay [2], 10.4%; in assay [3] it was 5.44%; in assay [4], 10.3%; in assay [5], -0.0979%; in assay [6], 5.26%. For the same compound, the Percent Effect in assay [7] is 9.78%; in assay [8], -6.73%; in assay [9], 5.71%; in assay [10], -23.5%; in assay [11] it was -12.2%.
For the compound `c1cnnc(NCC2CN(CCN3CCCCC3)CCO2)c1` (stereo unspecified), the Percent Effect is -2.02% in assay [1]; -7.79% in assay [2]; 5.05% in assay [3]; 6.18% in assay [4]; 9.74% in assay [5]; -3.56% in [6]. The Percent Effect is 1.01% in [7]; -18.9% in [8]; 0.971% in assay [9]; 7.32% in assay [10]; -2.7% in [11].
As for `CCC(C)NC(=O)N1CCCn2cnc(CO)c2C1` (stereo unspecified), the Percent Effect in [1] was -0.731%; in [2] it was 2.74%; in assay [3], 1.02%; in assay [4], 5.8%; in assay [5] it was 0.198%; in assay [6], 2%. The Percent Effect came out at 4.54% in assay [7]; 6.37% in assay [8]; 6.25% in assay [9]; 6.17% in [10]; 1.09% in assay [11].
Turning to `Cc1cc(C)n(CC2CN(CC(=O)Nc3nncs3)CCO2)n1` (stereo unspecified), the Percent Effect in [1] was -3.97%; in assay [2], 15.6%; in [3], 1.37%; in assay [4], 0.371%; in [5], -6.37%; in [6] it was 3.2%. The Percent Effect in assay [7] was -4.05%; in [8] it was 26.9%; in assay [9], 6.8%; in assay [10] it was 12.2%; in assay [11], -2.27%.
With `CCNC(c1ccc(OC)cc1)c1cccnc1` (stereo unspecified), the Percent Effect in assay [1] is -5.06%; in assay [2], -1.27%; in [3], 5.52%; in [4] it was 9.44%; in [5] it was -1.74%; in [6] it was -0.645%. The Percent Effect was 3.94% in assay [7]; 6.89% in assay [8]; 1.04% in [9]; 5.06% in [10]; -10.2% in assay [11].
Turning to `Cc1cc(C)c(OCC(=O)NS(=O)(=O)c2cccnc2)c(C)c1`, the Percent Effect in [1] is -3.5%; in assay [2], 21.1%; in [3], -5.54%; in [4], 1.96%; in assay [5], 3.95%; in [6], -0.766%. For the same compound, the Percent Effect in assay [7] is 16%; in [8], 6.77%; in assay [9], 10.3%; in [10], 24.4%; in assay [11] it was -14%.
With `O=C(O)c1cc(NS(=O)(=O)c2cccc(Cl)c2F)ccc1Cl`, the Percent Effect in [1] was -7.65%; in assay [2], 2.6%; in assay [3], 4.08%; in assay [4], 1.53%; in assay [5], -5.8%; in assay [6], -2.13%. Moreover, the Percent Effect was 5.57% in assay [7]; 23.4% in [8]; -11.7% in assay [9]; -12.2% in assay [10]; -3.44% in [11].
For the compound `CN(Cc1cc2c(cc1OC(F)F)OCO2)Cc1nccn1C`, the Percent Effect was -4.78% in assay [1]; 2.7% in [2]; -4.36% in assay [3]; 4% in assay [4]; 1.27% in [5]; -0.744% in assay [6]. Further, the Percent Effect is 5.58% in [7]; 0.0596% in assay [8]; 3.23% in [9]; 6.17% in assay [10]; -1.72% in [11].
For the compound `O=C(NCCCN1CCCCC1)c1ccc(-n2ccc3ccccc32)s1`, the Percent Effect in assay [1] is -0.638%; in assay [2], -23.4%; in [3] it was -0.0111%; in assay [4], -2.17%; in assay [5] it was 11.1%; in [6], -9.68%. The Percent Effect in assay [7] was 9.4%; in assay [8], 22.6%; in assay [9], -3.17%; in [10], 1.28%; in [11] it was 1.91%.
As for `COCCN1CCc2cc(C(=O)NCC3CC3)c(NC(C)C)nc2CC1`, the Percent Effect is -2.06% in assay [1]; 8% in [2]; 4.16% in assay [3]; 9.64% in assay [4]; -1.74% in assay [5]; -27.8% in assay [6]. For the same compound, the Percent Effect in [7] is 13.2%; in assay [8], 55.7%; in assay [9] it was 1.04%; in assay [10], 12.5%; in assay [11], -10.2%.
Take `CC(C)C(=O)N1CCCC(c2ncncc2-c2ccncc2)C1` (stereo unspecified): the Percent Effect was -0.489% in assay [1]; 10.7% in assay [2]; 4.63% in assay [3]; -4.06% in assay [4]; 5.91% in assay [5]; -4.89% in [6]. The Percent Effect in assay [7] is 6.61%; in assay [8], -4.43%; in [9], 1.06%; in [10], 8.97%; in [11] it was -4.02%.
